This note sets out measurements from PubChem BioAssay.

The viability is a per cent measure of how many cells are alive, often set against a control. As a reminder, the remaining activity is the signal under treatment as a percentage of the control signal. In general, AC50 refers to the concentration at which the activity in the assay is half-maximal. Broadly, the IC50 is the concentration at which inhibition is half-maximal.

“And” between values parts separate entries of the source, which are not always exact repeats. Identical values can stand only once. Inconclusive results are not listed. The source made the active and inactive calls. Unless noted, cut-off not given; nearly all actives show AC50 up to about 26 µM.

Assay [1] is described as follows: liver-stage malaria parasite growth inhibition, primary screen, cell-based, HepG2, luciferase luminescence, HepG2 viability (AID 624349; in the data active means parasite load remaining mostly below about 12%, no sharp cut-off; inactive means mostly above about 10%;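 further: 100% = mean of DMSO negative control wells on the same plate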). The settings on record: P. berghei liver stage in HepG2, luciferase luminescence, concentration not given here; parasite load remaining: stronger effect = lower value; viability: measured here: HepG2 viability without parasites.
The test system of assay [2] is Aerobactin synthetase IucA (Klebsiella pneumoniae). Description: IucA aerobactin synthetase inhibitors, biochemical, Tocris library, absorbance (AID 1345561; call rule not given here;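 further: 100% = enzyme without compound and 0% = no enzyme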). Conditions: purified IucA enzyme assay, absorbance (OD) read-out; stronger effect = lower value;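 tested at 8 µM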.
A short description of assay [3]: growth inhibition of DIPG glioma cells, dose response, cell-based, SU-DIPG-XVII, MIPE5.0, CellTiter-Glo, qHTS (AID 1347060).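 On AC50: cells exposed to compound for 48 hours before viability readout.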 Conditions: SU-DIPG-XVII viability, CellTiter-Glo ATP luminescence. For orientation: ATP-based viability assays read luminescence as a measure of living cells.
The nature of assay [4]: growth inhibition of DIPG glioma cells, dose response, cell-based, JHH-DIPG-1, MIPE4.0, CellTiter-Glo, qHTS (AID 1347062; cut-off not given, nearly all actives have AC50 up to about 27 µM;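 on AC50: cells exposed to compound for two days before readout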). Conditions: JHH-DIPG-1 viability, CellTiter-Glo ATP luminescence.
A short description of assay [5]: growth inhibition of DIPG glioma cells, dose response, cell-based, SU-DIPG-IV, MIPE4.0, CellTiter-Glo, qHTS (AID 1347063; cut-off not given, nearly all actives have AC50 up to about 30 µM;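 further: compound exposure lasted 48 hours before the viability readout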). The settings on record: SU-DIPG-IV viability, CellTiter-Glo ATP luminescence.
The nature of assay [6]: growth inhibition of DIPG glioma cells, dose response, cell-based, SU-DIPG-XIII, MIPE5.0, CellTiter-Glo, qHTS (AID 1347064; cut-off not given, nearly all actives have AC50 up to about 23 µM;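 on AC50: cells exposed to compound for 48 hours before the viability read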). The settings on record: SU-DIPG-XIII viability, CellTiter-Glo ATP luminescence.
Assay [7] can be described thus: viability loss in pontine glioma line – cell-based, SU-DIPG-XXV, MIPE5.0, CellTiter-Glo, qHTS, dose response (AID 1347065).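 Further: cells exposed to compound for 48 hours before ATP readout.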 The settings on record: CellTiter-Glo ATP luminescence.
Assay [8] can be described thus: SU-DIPG-VI glioma cell viability, MIPE4.0 library, CellTiter-Glo luminescence, qHTS (AID 1347066; cut-off not given, nearly all actives have AC50 up to about 30 µM;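 further: cells exposed to compound for 48 hours before readout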). Conditions: CellTiter-Glo ATP luminescence.
Assay [9] in a line: JHH-DIPG-1 glioma cell viability, MIPE5.0 library, CellTiter-Glo luminescence, qHTS (AID 1347067).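 Further: cells exposed to compound for 48 hours before readout.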 The settings on record: JHH-DIPG-1 glioma viability, CellTiter-Glo ATP luminescence.
The nature of assay [10]: SU-DIPG-XXV glioma cell viability, MIPE5.0 library, qHTS (AID 1347068; cut-off not given, nearly all actives have IC50 up to about 30 µM;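 on IC50: cells exposed to compound for 48 hours before viability readout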).
Assay [11] in a line: sensitizers of A549 cells to miR-34 induction, primary screen, imaging, A549 dox-inducible miR-34, nuclei and caspase counts (AID 1347080;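 active means compounds whose cell count with miR-34 switched on is under 0.7 times the count with it off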). The settings on record: A549 miR-34 inducible, Hoechst nuclei count, 48 h.
The nature of assay [12]: survival rescue of mitochondrial mutant cells in low glucose, primary screen, MELAS cybrids, Rieske KO mouse fibroblasts, CellTiter-Glo (AID 1508586;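 active means mean z-score across replicates of 1.96 or higher in either the MELAS or the Rieske mutant cell line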;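 further: z relative to plate mean and SD of compound and empty wells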).
Assay [13] can be described thus: viability rescue of complex I mutant cybrids, primary screen, cell-based, galactose medium, ATP luminescence (AID 1645843;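 active means z-score of at least 1.8 in each of two replicates, scored against plate mean and spread of sample wells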;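 further: positive z means more ATP and so rescue of galactose-driven cybrid death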). The settings on record: complex I mutant cybrid cells, 72 h, stronger effect = higher value.
Assay [14] in a line: growth inhibition of DIPG glioma cells, dose response, cell-based, SU-DIPG-XIII, MIPE4.0, CellTiter-Glo, qHTS (AID 1347061; cut-off not given, nearly all actives have AC50 up to about 37 µM;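 further: cells exposed to compound for 48 hours before readout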). The settings on record: SU-DIPG-XIII viability, CellTiter-Glo ATP luminescence.
Assay [15] can be described thus: modifiers of HSF1 nuclear foci, imaging, Selleck Cancer Library (AID 1347162; in the data active means plate-normalised HSF1 focus index below about 0.46). Conditions: human cells, at 10 µM; SSMD: measured here: HSF1 foci SSMD mean; cell count: measured here: cell number; plate-normalised HSF1 focus index: stronger effect = lower value.
The mark [16] stands for this setting: stronger effect = lower value, cell number ratio, induced over uninduced.
[17] abbreviates: measured here: relative caspase fold change +Dox/-Dox.
[18] abbreviates: measured here: total cells with miR-34 induction, stronger effect = lower value.
The mark [19] stands for this setting: measured here: total cells without miR-34 induction.
Setting [20] is: MELAS cybrid survival, CellTiter-Glo 48 h, stronger effect = higher value.
The mark [21] stands for this setting: Rieske KO mouse fibroblast survival, CellTiter-Glo 72 h.

As for `Oc1ccc2ccccc2c1SSc1c(O)ccc2ccccc12`, in [1], the parasite load remaining was 35.3% (inactive). The viability in assay [1] came to 87.1%. In addition, the remaining activity in assay [2] is 112% (inactive). Besides, the AC50 in assay [3] was 14.8 µM (active); in assay [4], 23.5 µM (active); in assay [5], 18.7 µM (active); in assay [6], 14.8 µM (active); in [7], 11.8 µM (active); in assay [8] it was 23.5 µM (active). For the same compound, the AC50 in [9] was 10.5 µM (active). Moreover, the outcome in assay [10] was inactive. Also, the fold change in assay [11] (setting [16]) is 0.974 (inactive) and 0.952 (inactive) and 0.85 (inactive); in assay [11] (setting [17]), 1 and 0.368 and 2.34. Besides, the cell count in [11] (setting [18]) is 7700 and 7960 and 7720; in [11] (setting [19]), 7910 and 8360 and 9070. For the same compound, the z-score in assay [12] (setting [20]) is 2.05 (active); in assay [12] (setting [21]), -0.0374; in assay [13], -1.38 (inactive) and -0.86 (inactive).

Regarding `O=Nc1c(-c2c(O)[nH]c3cc(Br)ccc23)[nH]c2ccccc12`, the parasite load remaining in assay [1] was 17.4% (inactive). Besides, in assay [1], the viability was found to be 92.7%. In addition, the remaining activity in assay [2] is 107% (inactive). For the same compound, the AC50 in [3] was 8.33 µM (active); in assay [4] it was 20.9 µM (active); in assay [5], 3.32 µM (active); in [6], 14.8 µM (active); in assay [7] it was 7.42 µM (active); in [8], 20.9 µM (active). Also, the concentration at half-maximal activity (AC50) in [9] is 14.8 µM (active). Further, the call in assay [14] was inactive. Also, the half-maximal inhibitory concentration (IC50) in assay [10] is 10.5 µM (active). The z-score is -0.015 (inactive) in assay [12] (setting [20]); 1.62 in assay [12] (setting [21]); -1.29 (inactive) and -0.705 (inactive) in [13].

As for `COc1ccc(CCN(C)CCCOc2ccc(S(=O)(=O)c3c(C(C)C)c4ccccc4n3C)cc2)cc1OC`, in assay [2], the remaining activity was 115% (inactive). Also, the AC50 is 18.6 µM (active) in [3], 23.5 µM (active) in assay [6], 9.34 µM (active) in [7] and 10.5 µM (active) in [9]. The call in assay [8] was inactive. In addition, the results for the fold change in [11] (setting [16]) and in assay [11] (setting [17]) were 1.02 (inactive) and 0.864, respectively. Also, the results for the cell count in [11] (setting [18]), in assay [11] (setting [19]) and in assay [15] were 222, 219 and 5740, respectively. The SSMD in [15] is -4.23. Besides, the plate-normalised HSF1 focus index in assay [15] was 0.749 (inactive). In addition, the z-score in assay [13] is -1.04 (inactive).

`CCOc1cc(C(=O)Nc2ccc(Cl)c(-c3nc4ccccc4[nH]3)c2)cc(OCC)c1OCC`: in assay [2], the remaining activity is 119% (inactive). Besides, the outcome in assay [3], in assay [8] and in assay [10] was inactive. In addition, the AC50 in assay [14] is 10.5 µM (active). The results for the fold change in assay [11] (setting [16]) and in assay [11] (setting [17]) were 0.991 (inactive) and 0.843, respectively. The values for the cell count in [11] (setting [18]), in assay [11] (setting [19]) and in assay [15] were 5960, 6020 and 6790, respectively. Also, the SSMD in assay [15] was 4.38. Moreover, the plate-normalised HSF1 focus index in [15] was 1.26 (inactive). Moreover, the z-score in assay [13] was 0.375 (inactive).

For the compound `O=c1[nH]nc(Sc2ncc([N+](=O)[O-])s2)n1-c1ccc2c(c1)OCCO2`, the remaining activity in [2] is 125% (inactive). The AC50 in [3] is 3.72 µM (active); in assay [14], 5.9 µM (active); in assay [4] it was 5.26 µM (active); in [6] it was 3.72 µM (active); in assay [7], 2.35 µM (active); in assay [8], 2.64 µM (active). The AC50 in [9] was 2.95 µM (active). Also, in [10], the IC50 was 23.5 µM (active). The fold change was 1.25 (inactive) in [11] (setting [16]) and 0.969 in assay [11] (setting [17]). The cell count in assay [11] (setting [18]) came out at 2070; in [11] (setting [19]), 1660; in assay [15] it was 5980. Also, the SSMD in assay [15] is -8.15. The plate-normalised HSF1 focus index in [15] was 0.592 (inactive). Moreover, the z-score in assay [13] was -0.705 (inactive).

Turning to `COc1cc(OC)c(NC(=O)Nc2cc(C)on2)cc1Cl`, the remaining activity in assay [2] was 101% (inactive). The compound was called inactive in assay [3], in assay [14], in assay [4], in assay [5], in assay [6] and in [7]. Also, the call in assay [8] and in [9] was inactive. The fold change is 0.801 (inactive) and 0.945 (inactive) in assay [11] (setting [16]); 0.762 and 1.52 in [11] (setting [17]). The cell count is 8290 and 9250 in assay [11] (setting [18]); 10400 and 9800 in assay [11] (setting [19]). The z-score in assay [12] (setting [20]) was -0.366 (inactive); in [12] (setting [21]), 1.34; in assay [13], 1.75 (inactive).
